From PubChem BioAssay AID588343 (Broad Institute, 2011)
Screen size: about 1,200 compounds; about 650 (54%) were called active. Roughly 5% stayed inconclusive and do not appear here.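 The calls were made as follows: active = signal-lowering curve whose fitted half-maximal concentration is at or below ten times the top valid dose tested; inconclusive = flat curve with 30 to 70% inhibition, or poor fit; inactive = signal increase, flat within 30%, or potency beyond limit.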 The set was probably picked from earlier hits. These entries were drawn from the full list. Potency and affinity values are given separately.

assay: EBV LMP1 TES2 canonical NF-kB signalling blockers – cell-based, HEK293, luciferase, cherry-pick, dose response (AID 588343); conditions: HEK293 LMP1 TES2 NF-kB luciferase reporter, 16 h; series mostly up to 35 µM

outcome, inactive:
COc1ccc(N2C(=O)C(=O)/C(=C(/O)c3ccc(C)cc3)C2c2cccnc2)cc1 (stereo not given)
CC(=O)Nc1ccc(OCCCNC(=O)c2c(-c3ccccc3)noc2C)cc1
COC(=O)c1ccc(COc2ccccc2/C=C/C(=O)c2ccc(OCC(=O)O)cc2)cc1
Cc1ccc(C)c(S(=O)(=O)N2CCN(CC(=O)N3CCc4ccccc4C3)CC2)c1
CCc1c(C)nc2cc(-c3ccc(OC)c(OC)c3)nn2c1NCC1CC1
NC(=O)C1(Nc2ccc([N+](=O)[O-])cc2)CCCC1
CCCCCC(=O)N1CCN(c2ccc(C(C)=O)cc2F)CC1
O=C1CCC(C(=O)N2CCCCCC2)CN1CCc1ccc(Cl)cc1 (stereo not given)
O=C(C1CCCCC1)N1CCN(c2ncccn2)CC1
CCN(CC)Cc1cc(Nc2ccnc3cc(Cl)ccc23)ccc1O
COc1ccc(OC)c2[nH]c(=O)c(CCNC(=O)c3ccc(S(=O)(=O)N(C)C)cc3)cc12
O=C(c1sc2cc([N+](=O)[O-])ccc2c1Cl)N1CCOCC1
COc1ccc(-c2cn3nc4c(nc3n2)CCCC4)cc1
O=C(CCC(=O)NNC(=O)Nc1cccc(Cl)c1)NCc1ccccc1
CC(C)(C)c1cc(C(=O)NNC(=O)Nc2cccc(Cl)c2)n(Cc2ccccc2)n1
O=C(O)c1cccc(NC(=O)c2cn(-c3ccccc3)nc2-c2ccc(F)cc2)c1
CC(CN1CCCCC1)OC(=O)c1ccc2c(c1)OCO2 (stereo not given)
COc1cccc(CC(=O)NNC(=O)c2ccc3c(c2)OCO3)c1
COC(=O)C1=C(C)N(CCCC(=O)O)C(=O)NC1c1cccc(Cl)c1Cl (stereo not given)
Cn1cc(SCC(=O)NCC2CCCO2)c2ccccc21 (stereo not given)
COc1ccc(CN(C(=O)c2nsc(Cl)c2Cl)C(C(=O)NC2CCCC2)c2ccc(C)cc2)cc1 (stereo not given)
CCc1nnc(NC(=O)c2ccc(S(=O)(=O)N3CCOCC3)cc2)s1
CN(Cc1ccc(F)cc1)C(=O)CN1CCN(S(=O)(=O)c2ccc3c(c2)OCCCO3)CC1
Cc1c(C=O)c2ccccn2c1C(=O)c1ccccc1Cl
COc1cc(/C=N/NC(=O)c2cccc(S(=O)(=O)N3CCOCC3)c2)cc(OC)c1O
CC(=O)c1ccccc1OCC(=O)Nc1cccc(S(=O)(=O)N2CCCC2)c1
Cc1ccc(S(=O)(=O)N2CCCCC2)cc1NC(=O)CNc1ccccc1N1CCCC1=O
Cc1ccc(-c2nnn(CC(=O)N(Cc3ccco3)C(C(=O)NC(C)(C)C)c3ccncc3)n2)o1 (stereo not given)
CCOC(=O)Cc1csc(N/N=C\c2ccc(N(C)C)cc2)n1
COc1ccc(/C=N/NC(=O)COc2ccccc2-c2ccccc2)cc1
COc1ccccc1C(=O)NC(=O)CSc1nnc(N)s1
Cc1ccc(N(Cc2cc3ccccc3[nH]c2=O)C(=O)c2ccco2)c(C)c1
Cc1ccc(CN2C(=O)CCC2C(=O)NCCCN2CCC(C)CC2)cc1 (stereo not given)
COc1ccc(N2CCN(CCNC(=O)CCCn3c(=O)[nH]c4cc(Cl)ccc4c3=O)CC2)cc1
COc1ccc(-c2nc(CS(=O)CC(=O)NCc3ccc(Cl)cc3)c(C)o2)cc1 (stereo not given)
CC1CC(C)CN(S(=O)(=O)c2ccc(NC(=O)CCN3C(=O)C4CC=CCC4C3=O)cc2)C1 (stereo not given)
CC1(C)CN(Cc2ccccc2)C(=O)[C@H]1CC(=O)Nc1ccccc1
CC(C)(C)c1nc2c(s1)CCc1onc(-c3ccc(Br)cc3)c1-2
O=C(O)c1ccc(C=NNC(=O)c2cccc3ccccc23)cc1
CS(=O)(=O)Nc1ccc(C2=NN(S(C)(=O)=O)C(c3ccccc3)C2)cc1 (stereo not given)
CC(=O)NC(CCS(C)(=O)=O)C(=O)Nc1ccc(Cl)c(Cl)c1 (stereo not given)
Cc1cc(C)c(OCCn2ccnc2)c(C)c1
COCCn1c(SCCN2CCOCC2)nc2c1c(=O)[nH]c(=O)n2C
CN1CCN(C(=O)C2=C[C@@H](C(C)(C)C)C[C@@H](OCc3ccc(CO)cc3)O2)CC1
COC(=O)[C@H](C)[C@H]1C[C@]1(C)[C@H](NC(=O)OCc1ccccc1)c1ccccc1
Cc1nc(C)n(C(C)CNC(=O)c2ccco2)n1 (stereo not given)
O=C1CCCN2N=C(SCC(=O)Nc3ccc(Br)cc3)SC2=N1
CSc1nc(C)cc(C)c1C#N
CC(=O)c1ccc(-n2nnnc2SCC(=O)N2CCc3ccccc3C2)cc1
CCSc1nnc(NC(=O)CSc2nnc(-c3c[nH]c4ccccc34)n2CC)s1
COc1ccc(S(=O)(=O)N2CCN(CC(=O)Nc3cc(OC)cc(OC)c3)CC2)cc1
COc1ccc(C(=O)CN(CCC(=O)O)S(=O)(=O)c2ccc([N+](=O)[O-])cc2)cc1
Cc1cccc(S(=O)(=O)N2CCCc3ccccc32)c1
COc1cc(C(c2sc3nc(C)nn3c2O)N2CCc3ccccc3C2)cc(OC)c1OC (stereo not given)
O=C(OCc1ccccc1F)c1cc2ccccc2cc1O
Nc1cc(=O)[nH]c(SCCSc2cc(Cl)ccc2Cl)n1
OCCN(CCO)CC(O)COCCC12CC3CC(CC(C3)C1)C2 (stereo not given)
CN=C1S/C(=C\c2ccc(O)c(Br)c2)C(=O)N1C
CC(=O)OCC(=O)[C@@]1(O)CC[C@H]2[C@@H]3CCC4=CC(=O)CC[C@]4(C)[C@H]3[C@@H](O)C[C@@]21C
Cc1cccc(-n2c(O)c(C=Nc3c(C)n(C)n(-c4ccccc4)c3=O)c3ccccc3c2=O)n1
O=c1c(O)c(-c2ccc(O)c(O)c2)oc2cc(O)cc(O)c12
CN(Cc1ccccc1)c1nc(N)c([N+](=O)[O-])c(NCc2ccccc2)n1
COc1ccccc1C(=O)Nc1c[nH]c(=O)[nH]c1=O
COc1ccc(N2C(=O)C(Cl)=C(NCc3ccccc3)C2=O)cc1
COc1ccc(N2Cc3cccc(C(=O)NC(C)CCc4ccco4)c3C2=O)cc1 (stereo not given)
Cc1cc(=O)[nH]c(=S)[nH]1
C=CC[N+](C)(C)C/C(Cl)=C(\Cl)c1ccccc1
O=c1cc(C2CCCCC2)[nH]c(=O)[nH]1
CC(C)NC(=O)N(C)C[C@H]1Oc2c(NC(=O)Nc3ccc4c(c3)OCO4)cccc2C(=O)N([C@H](C)CO)C[C@@H]1C
Cc1ccc(S(=O)(=O)N2CCN(C(=O)COC(=O)COc3ccc(Cl)cc3)CC2)c(C)c1
CCC(C)N1C(=O)CCC1C(=O)N1CCN(c2ccc(F)cc2)CC1 (stereo not given)
COc1cc2cc(C(=O)N3CCN(c4ccccc4OC)CC3)[nH]c2cc1OC
O=C1c2cccc3c(O)ccc(c23)C(=O)N1c1ccc(Cl)cc1
O=C(CC(c1ccc(F)cc1)c1ccco1)N1CCOCC1 (stereo not given)
Fc1cccc(Cl)c1/C=N/n1c(-c2cccnc2)n[nH]c1=S
COc1ccc(/C=C/C(=O)OCC(=O)NCc2ccco2)cc1OC
O=C(NCc1ccco1)C1CC(=O)N(c2cccc(Cl)c2)C1 (stereo not given)
COc1cc(NCCCCCCN)c2ncccc2c1OC
O=C(Nc1ccc(F)c(F)c1)C1CCCCC1
COC(=O)c1ccccc1NC(=O)CSc1nnnn1C
Cc1ccc(S(=O)(=O)N2CCN(C(=O)CSc3nnnn3C)C2)cc1
O=C1c2ccccc2C(O)N1Cc1ccccc1 (stereo not given)
Cc1cc(=S)[nH]c2ccccc12
Cc1ccc(-n2c(=O)c3c(c4cc(C)ccc4n3C)n(CC(=O)NCC3CCCO3)c2=O)cc1 (stereo not given)
COC(=O)c1c(O)ccc(Oc2ccccc2)c1C(=O)OC
NC(=O)OCC(COC(N)=O)c1ccccc1
CC1CCN(CCOc2ccc(C(=O)c3ccccc3)cc2)CC1
O=C(O)c1ccccc1Nc1cccc(OCc2ccc3ccccc3n2)c1
CCN(CC)S(=O)(=O)c1ccc(N=NC2=C(O)CCCC2=O)cc1
Cc1cc(NC(=O)CSc2ccnc(=O)[nH]2)no1
COC(=O)c1c(NC(=O)c2nn(C)cc2Cl)sc2c1CCCC2
Nc1ccccc1SC1CC(=O)N(c2ccccc2Cl)C1=O (stereo not given)
Cc1ccc(S(=O)(=O)N[C@H](C(=O)N2CCC(C(=O)N[C@@H](CC(=O)O)C(=O)O)CC2)C(C)C)cc1
CCCSc1ccc([C@@H]2[C@H]3C(=O)N(C)C(=O)[C@H]3[C@]3(C(=O)OC)CCCN23)cc1OC
CC(C)N1CCN(c2ccc(OC[C@H]3CO[C@](Cn4cncn4)(c4ccc(Cl)cc4Cl)O3)cc2)CC1
COC(=O)C1=C(C(=O)c2ccccc2)C(c2ccccc2)n2nnnc2N1 (stereo not given)
Cc1cc(C)n2nc(CC(=O)NC3CCCCCC3)nc2n1
Cc1cc(=O)[nH]c(N/N=C/c2ccc(C)o2)n1
Cc1cc(C)c2sc(NC(=O)C3CC3)nc2c1
CCSC1=C(C#N)C(c2ccc(C)o2)CC(=O)N1 (stereo not given)
CC(=O)/C=C/c1ccccc1O
COc1ccc(-c2csc(Nc3cccc(C)n3)n2)cc1OC
CCOC(=O)c1c(NC(=O)C2C3CCC(O3)C2C(=O)O)sc(C)c1-c1ccc(F)cc1 (stereo not given)
CCN1C(=O)[C@@H]2[C@@H](c3ccc(-c4ccc(Cl)c(Cl)c4)cc3)N3CCC[C@@]3(C(=O)OC)[C@@H]2C1=O
COc1ccc([C@H]2N[C@]3(CCCN(Cc4ccco4)C3=O)[C@H]3C(=O)N(Cc4ccccc4)C(=O)[C@@H]23)cc1
